These results are taken from the supplement of paper PMC10338343.

The test system of test [1] is MILI (PIWIL2) piRISC loaded with piRNA #1 (26 nt). Description: pre-steady-state target cleavage rate (min^-1); guide: piRNA #1 5'p-UGAGGUAGUAGGUUGUAUAGUAUCCA; higher = faster piRNA-guided slicing of the target. To be noted: auxiliary factor: 500 nM mouse GTSF1. The method in brief: (§1)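 The method was Cleave-'n-Seq, in which uncleaved targets from a transcribed, DNA-blocked target RNA library were sequenced after exposure to active affinity-purified piRISC carrying one synthetic guide, with or without GTSF1 partner protein. Reactions contained 0.1 nM library, 1 nM piRISC and, where present, 500 nM GTSF1 in HEPES–potassium acetate buffer at 33 °C for 0–8 or 0–960 min. Reads were normalised to depth and to weakly complementary targets, three trials were pooled, and k3 was capped at 0.0001 min^-1. The pre-steady-state cleavage rate came from a burst-and-steady-state fit.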

The test system of test [2] is EfPiwi piRISC loaded with piRNA #1 (26 nt). Put plainly: pre-steady-state target cleavage rate (min^-1); auxiliary factor: 500 nM Ephydatia muelleri Gtsf1; guide: piRNA #1 5'p-UGAGGUAGUAGGUUGUAUAGUAUCCA; MIWI and MILI are mouse PIWI proteins and EfPiwi is from a freshwater sponge; tags in brackets are library labels; higher = faster piRNA-guided slicing of the target. In a few lines:
as §1

± gives the standard deviation.

Consider GGAGACGAUACAUUACAACCUACUACCUCA, for which the “pre-steady-state target cleavage rate” value in test [1] worked out at 0.173 ± 0.015; in test [2] it was 0.00848 ± 0.0035.
For GGAGACGAUAGAUUACAACCUACUACCUCA, in that order: 0.0557 ± 0.011 and 0.00662 ± 0.0047.
The like results for GGAGAGGAAUGUAUACAACCUACUACCUCA were, in that order, 0.0539 ± 0.0062 and 0.0061 ± 0.0042.
The like results for GGAGAGGAUACUAUACAACCUCUACCUCA were, in that order, 0.0184 ± 0.0033 and 0.00619 ± 0.0034.
As for GGAGACCUAACUAUACAACCUACUACCUGCA, the entries for the “pre-steady-state target cleavage rate” value in test [1] and in test [2] were 0.149 ± 0.034 and 0.0711 ± 0.039, respectively.
For GGAGACCUACCUAUACAACCUACUACCUCA, in that order: 0.117 ± 0.026 and 0.0239 ± 0.012.
The like results for GGAGAGGUUACUAUACAACCUACUACGUCA were, in that order, 0.011 ± 0.0037 and 0.00435 ± 0.0016.
For GGAGAGGAUCUAUACAACCUACUACCUCA, in that order: 0.171 ± 0.013 and 0.00612 ± 0.0048.
Turning to GGAGUUGAUACUAUACAACCUACUACCUCA, the “pre-steady-state target cleavage rate” value in test [1] came out at 0.204 ± 0.012; in test [2], 0.193 ± 0.06.
For GGAGAGGAUACUAUACAAGGUACUACCUCA, in that order: 0.0284 ± 0.0051 and 0.00404 ± 0.0023.
The like results for GGAGAGGAUACUAUACAAACUACUACCUCA were, in that order, 0.134 ± 0.013 and 0.00673 ± 0.0029.
For “GGAGUGGAUACUAUACAUGGAUGAUGGAGA [g14:g26:cont:t1A]”, in that order: less than 0.0001 and less than 0.0001.
Consider GGAGACCAUACUAUACAACCUACUACGAGA, for which the “pre-steady-state target cleavage rate” value was determined as 0.0759 ± 0.019 in test [1] and 0.00579 ± 0.0027 in test [2].
For GGAGACCUAAGAAUACAACCUACUACCUCA, in that order: 0.0112 ± 0.0044 and 0.00727 ± 0.0035.
The like results for GGAGUGGAAACUAUACAACCUACUACCUCA were, in that order, 0.225 ± 0.02 and 0.0504 ± 0.018.
For GGAGACCUAUCUAUACUACCUACUACCUCA, in that order: 0.0815 ± 0.01 and 0.00437 ± 0.0031.
On to GGAGUGGAUACUAUACAACGUAGUACCUCA, for which the “pre-steady-state target cleavage rate” value was 0.0167 ± 0.0028 in test [1] and 0.00292 ± 0.0011 in test [2].
The like results for GGAGACCUUACAUAUACAACCUACUACCUCA were, in that order, 0.0595 ± 0.012 and 0.00546 ± 0.0041.
For GGAGACCUAACUUUACAACCUAGUACCUCA, in that order: 0.0141 ± 0.0091 and 0.00417 ± 0.0038.
Take GGAGUGGAUACUAUACAACCAUCUACCUCA: the “pre-steady-state target cleavage rate” value in test [1] was 0.00432 ± 0.0024; in test [2] it was 0.00525 ± 0.0023.
Take GGAGACCUAGCUAUACAACCUACUACCUCA: the “pre-steady-state target cleavage rate” value in test [1] was found to be 0.0862 ± 0.027; in test [2], 0.00604 ± 0.0058.
The like results for GGAGAGGAUUGUAUACAACCUACUACCUCA were, in that order, 0.103 ± 0.0085 and 0.00676 ± 0.0048.
Turning to GGAGACCAUACUAUACAUCCUACAACCUCA, the “pre-steady-state target cleavage rate” value in test [1] is 0.208 ± 0.019; in test [2] it was 0.00248 ± 0.0024.
For GGAGACCAUACUGUACAACCUACUACCUCA, in that order: 0.079 ± 0.012 and 0.0144 ± 0.0056.
Regarding GGAGACCUAUCGAUACAACCUACUACCUCA, the “pre-steady-state target cleavage rate” value is 0.0869 ± 0.014 in test [1] and 0.0102 ± 0.0056 in test [2].
For GGAGAGGAUACUAAACAACCUACAACCUCA, in that order: 0.119 ± 0.014 and 0.00196 ± 0.0019.
The like results for GGAGACGAAACUAUACAACCUAGUACCUCA were, in that order, 0.0663 ± 0.021 and 0.0035 ± 0.0025.
GGAGUGGAUACUUAUACAACCUACUACCUCA: the “pre-steady-state target cleavage rate” value in test [1] amounted to 0.133 ± 0.0093; in test [2] it was 0.093 ± 0.034.
The like results for GGAGACGAUACUAUACAACUCUACUACCUCA were, in that order, 0.00377 ± 0.0022 and 0.00452 ± 0.0031.
The like results for GGAGUGGAUACUUUACUACCUACUACCUCA were, in that order, 0.16 ± 0.01 and 0.00437 ± 0.0036.
Turning to GGAGAGGAUACUUUACAUCCUACUACCUCA, the “pre-steady-state target cleavage rate” value in test [1] was determined as 0.253 ± 0.016; in test [2], 0.00455 ± 0.0027.
The like results for GGAGAGCUAACUAUACAACCUACUACCUCA were, in that order, 0.137 ± 0.018 and 0.00909 ± 0.0042.
The like results for GGAGACCUUACUAUACAACCGACUACCUCA were, in that order, 0.00424 ± 0.0031 and 0.00553 ± 0.0036.
As for GGAGAGGAUACUAUACAAGCUACUACCUCA, the “pre-steady-state target cleavage rate” value in test [1] came to 0.143 ± 0.014; in test [2], 0.00667 ± 0.003.
GGAGACCUAAUCUAUACAACCUACUACCUCA: the “pre-steady-state target cleavage rate” value in test [1] is 0.11 ± 0.024; in test [2] it was 0.297 ± 0.099.
For GGAGACCAUACAAUACUACCUACUACCUCA, in that order: 0.158 ± 0.019 and 0.00374 ± 0.0037.
For GGAGACGUUACUAUACAACCUACUACGUCA, the “pre-steady-state target cleavage rate” value in test [1] was 0.0772 ± 0.016; in test [2] it was 0.00396 ± 0.0018.
For GGAGACCAUACUAUCAACCUACUACCUCA, in that order: 0.199 ± 0.022 and 0.0101 ± 0.005.
The like results for GGAGAGGAUACUAUACUUCCUACUACCUCA were, in that order, 0.19 ± 0.015 and 0.00555 ± 0.0051.
For GGAGUGGAUACUAUUCAACCAACUACCUCA, in that order: 0.0045 ± 0.002 and 0.00404 ± 0.0021.
Consider GGAGACGAUACUAUACAACCUAGAACCUCA, for which the “pre-steady-state target cleavage rate” value in test [1] was found to be 0.0145 ± 0.0064; in test [2] it was 0.00278 ± 0.0012.
For GGAGACGAUACUCUACAACCUACUACCUCA, in that order: 0.176 ± 0.012 and 0.00744 ± 0.0035.
Regarding GGAGAGGAUACUAUACAUCCUACAACCUCA, the “pre-steady-state target cleavage rate” value in test [1] is 0.125 ± 0.024; in test [2], 0.00339 ± 0.0022.
GGAGUGGAUACUAUACAACCUACUACGCUCA: the “pre-steady-state target cleavage rate” value in test [1] amounted to 0.111 ± 0.015; in test [2], 0.00482 ± 0.0021.
For GGAGUGGUUACUAUACAACCUACUACGUCA, the “pre-steady-state target cleavage rate” value was found to be 0.0604 ± 0.011 in test [1] and 0.00307 ± 0.0016 in test [2].
For GGAGAGGAUACUAAACAACCUUCUACCUCA, in that order: 0.0108 ± 0.0026 and 0.00394 ± 0.0023.
For GGAGUGCAUACUAUACAACCUAGUACCUCA, in that order: 0.0477 ± 0.0091 and 0.00414 ± 0.0018.
For GGAGACCAAACUAUUCAACCUACUACCUCA, in that order: 0.217 ± 0.047 and 0.00445 ± 0.004.
In the case of GGAGAGCAUACUAUACAACCUACUAGCUCA, the “pre-steady-state target cleavage rate” value was found to be 0.0696 ± 0.016 in test [1] and 0.00355 ± 0.0022 in test [2].
For GGAGACCCUACUAUACAACCUACUACCUCA, in that order: 0.207 ± 0.021 and 0.153 ± 0.051.
The like results for GGAGUGCAUACUAUACAAGCUACUACCUCA were, in that order, 0.213 ± 0.014 and 0.00482 ± 0.002.
The like results for GGAGACCAAACUAUACAACCUACUACCUCA were, in that order, 0.131 ± 0.036 and 0.0177 ± 0.0063.
Regarding GGAGUGGAUACUAUCCAACCUACUACCUCA, the figures for the “pre-steady-state target cleavage rate” value in test [1] and in test [2] were 0.197 ± 0.01 and 0.0097 ± 0.0041, respectively.
GGAGAGGAUACUAUACAACCUACUACACUCA: the “pre-steady-state target cleavage rate” value was determined as 0.136 ± 0.019 in test [1] and 0.00522 ± 0.0018 in test [2].
GGAGAGGAUACUAUACAACCUACUACGACA: the results for the “pre-steady-state target cleavage rate” value in test [1] and in test [2] were 0.0606 ± 0.017 and 0.0044 ± 0.0023, respectively.
For GGAGAGGGAUACUAUACAACCUACUACCUCA, in that order: 0.237 ± 0.015 and 0.0946 ± 0.037.
For GGAGACGAUUCUAUUCAACCUACUACCUCA, the “pre-steady-state target cleavage rate” value came out at 0.231 ± 0.014 in test [1] and 0.00706 ± 0.0046 in test [2].
The like results for GGAGACCUUAGUAUACAACCUACUACCUGA were, in that order, 0.0569 ± 0.0097 and 0.00359 ± 0.0036.
GGAGAGGAUACUUUACAACCUACUACCACA: the “pre-steady-state target cleavage rate” value in test [1] worked out at 0.152 ± 0.015; in test [2], 0.0019 ± 0.0011.
For GGAGACGUUACUAUACAACCUAGUACCUCA, in that order: 0.0428 ± 0.0087 and 0.00427 ± 0.0015.
